Reference: the supplement of paper PMC5499739
The full ranking holds about 16,000 sequences; the median of “Z-score” is about -0.37, and the highest 2% start at about 3.2. The sample holds the highest values, similar sequences and a random draw of the others, so the mix is not that of the screen.

tested on: RBM10 RRM1-ZnF (GST-tagged construct); test: RNAcompete 7-mer binding Z-score; higher = stronger binding preference
Experimental: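 RNAcompete: 20 pmol GST-tagged RBM10 RNA-binding constructs were incubated with a designed RNA pool of about 241,000 sequences up to 41 nt (1.5 nmol) on glutathione beads for 30 min at 4 °C and washed. Bound RNAs were identified by microarray hybridisation. Each RNA 7-mer is scored by a one-sided Z-score of its enrichment, computed over probes that contain the 7-mer within longer pool sequences.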

Sequence | RNAcompete 7-mer binding Z-score
AACCGCG | -0.353
UGGGGCA | 3.56
AAGGGUU | 4.07
GAAAGGU | 4.51
GAUGAGU | 1.06
GUUUGGA | 1.36
AUGUGGG | 3.84
AUGGGGC | 2.81
UAUAGGC | 0.196
GUAGGGA | 3.87
GUUCGCA | -0.652
AGGUGGU | 2.18
GGGGGAU | 3.32
GCGUGGG | 3.53
AGAUAUC | -0.688
GAGGGUC | 1.44
GCGAAGG | 2.06
UCUUAUC | -0.86
AUGGGAA | 3.97
CUGAAUG | -0.285
GUGGAGC | 2.91
GUCCAGA | -0.474
UGGGUAG | 3.5
GUGUUUA | 0.27

Sequence | RNAcompete 7-mer binding Z-score
AGUGUCC | -0.604
AAGUGGU | 1.82
AUAAAGG | 1.64
AACGGUG | 1.56
GUAAGGC | 1.67
UGGAAGU | 1.79
CGCGCCA | -0.337
GGGCAUA | 1.66
AGGGAGU | 2.96
GCGACCC | -0.545
AAUAGGU | 1.37
UCACUUA | -0.724
AGAAGUA | 0.173
UAGGGGC | 2.25
CGUAGAG | 0.381
UGAAGGG | 3.82
GGGGUUA | 3.21
GAGGAGA | 1.69
AGCGGAC | 1.16
ACCCACU | -0.675
AAUGGUG | 2.79
GCGUUUA | -0.535
GGUUUUG | 2.03
GUGGGAA | 3.62

Sequence | RNAcompete 7-mer binding Z-score
CUAUCGG | -0.5
UAGGGAA | 3.15
UUGGGUG | 3.83
UAGCGAG | 0.826
GGGGUAU | 3.17
UGGGAUU | 1.9
ACUAGGA | 0.719
CGGUAAA | 0.29
GGGAGGG | 4.74
GGGCGGG | 3.66
UCAUCCG | -0.808
ACGGGUC | 1.19
GCGGGUU | 2.76
CUGGGGA | 1.76
GUUCGAG | -0.00571
UGAGGCU | 0.3
CUGAGGC | -0.0155
AAUCUAA | -0.617
GCAGCGC | -0.178
AGGUACG | 0.751
UCUGGGA | 0.508
CGAACGA | -0.123
GAGGAAA | 2.27
AAGGUAU | 2.13

Sequence | RNAcompete 7-mer binding Z-score
AUUUAUC | -0.691
AAAGGAC | 2.39
UAAGGGU | 3.44
UGAGGGU | 3.48
CAUAGGG | 1.51
AAAUGGA | 3.63
AGAGGGA | 2.09
AAACCUC | -0.802
AUACGAA | -0.194
UGGGAAA | 2.58
CGCAUAC | -0.61
GGGUUAG | 4.38
AAAGGGG | 4.5
AUGGAGU | 2.63
UGACUCC | -0.652
AGCUUAC | -0.639
UGUGGGU | 3.46
UUGGCGA | 0.605
GUAGACC | 0.00729
CAUAGGA | 0.54
CUGGGGU | 2.18
GCGUAGC | -0.0155
CUGUACU | -0.743
GCAGGGC | 1.35

Sequence | RNAcompete 7-mer binding Z-score
GGGCUAU | 0.849
AGAUAGU | 0.0853
GAAGGAC | 2.33
ACUAUCU | -0.759
AAUGGGC | 2.5
ACUCUCG | -0.785
CUAGGGU | 2.25
CCCGAGG | 0.384
GAGGUGC | 1.81
ACUAUAC | -0.642
GAAGGCA | 1.7
AGUGGAA | 3.24
CCCACUG | -0.483
UUUAGGG | 1.65
UCCAGUU | -0.639
AAGGAUG | 4.14
GGGCAGA | 2.45
AUGGGGA | 4.27
UUGGGUA | 2.33
GGGGGUA | 3.99
AGGAAGA | 1.7
GCGGUUG | 1.42
CAGAAGG | 1.57
GCCAGCG | -0.0544

Sequence | RNAcompete 7-mer binding Z-score
GAAGUUA | 0.309
UGCUUGA | -0.737
GAAGGUC | 1.25
GCCAGAG | 0.00729
ACGACAC | -0.496
GGGCAGC | 1.32
GGUAAAG | 3.32
GGGUGAC | 3.04
AGUGGGU | 3.49
CAUGGGA | 1.95
UAGUCAU | -0.444
AACGGAC | 0.413
GAGUGGC | 1.53
AGGGUAG | 3.72
CGGAAAA | 0.654
CGUGGAA | 1.19
GGGGGAC | 2.25
UAGAUGG | 2.26
CGAAGCU | -0.691
GUGUGGA | 2.98
GCGUAGG | 1.78
AAGGAAG | 3.84
CAAAGGG | 2.23
GAUGGGC | 2.15

Sequence | RNAcompete 7-mer binding Z-score
GUCGUAG | 0.056
UAACUGA | -0.295
GUUUUGG | 1.15
CCUCAUC | -0.737
CGGUGGA | 2.43
CGGUGUG | 1.72
CAACGAU | -0.409
AGGGGCG | 2.28
AAGGGAG | 3.99
UGGAAAG | 2.84
GGAGGGC | 3.13
AUUAAGG | 1.2
UUGCACU | -0.639
UUGGUGU | 1.51
AUGGGCU | 1.6
GGACGGC | 1.19
AGAAGGA | 3.99
CAAUGGA | 1.1
GGGGAGA | 3.3
GGAGAGG | 3.41
GUUGCGU | 0.257
UGAGGUA | 1.97
UUACGCA | -0.584
UACUUUC | -0.974

Sequence | RNAcompete 7-mer binding Z-score
AAGGAAC | 2.26
CGACCUG | -0.571
GAUGUUA | -0.116
AAGGGCG | 3
UGGGAGU | 2.27
CGGGUCU | 0.339
CGGGGUC | 2.14
UGAGGAG | 1.86
GAUAGUC | -0.279
AUAAAGU | -0.155
GAUGGGU | 3.53
CAUGGGU | 2.24
GUGAGGG | 3.75
AAAGGUU | 3.12
AGGGUUA | 3.55
GGGGUGC | 2.92
AAAUCCC | -0.86
UGGGCUG | 1.83
CGAGGGG | 2.86
GAGGAGG | 2.97
AGCGGGA | 3.31
